# Where “and” joins values, the source holds several entries; their conditions need not be identical. Equal values may be shown once. Inconclusive results are not listed. A call without a number means that no potency is given here. More than one record can exist for a structure, and the calls need not agree. Calls of active or inactive are those of the source. Unless noted, the call rests on the fitted dose curve; in most records, active means well fitted curve in the direction sought with a large enough effect in the repeat runs; inconclusive means weak or mixed curves; inactive means no such curve, though single readings can be large; an effect the other way counts as inactive or inconclusive.
# How the values were obtained:
# [1] = qHTS assay for small molecule agonists of the p53 signaling pathway (AID 651631; calls by dose curve; further: nearly all actives have a fitted effect of over 15% in size; further: potency means the concentration at half of the fitted maximal effect)
# How it was run: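 We treat p53RE-bla HCT-116 cells with compounds for 16 h at 37 °C, add LiveBLAzer B/G FRET substrate for 2 h at room temperature, and measure fluorescence intensity.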
# [2] = target: Nuclear receptor subfamily 1 group I member 3 (Homo sapiens) (UniProt Q14994); test: qHTS assay to identify small molecule antagonists of the constitutive androstane receptor (CAR) signaling pathway (AID 1224838);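 further: HepG2 cells stably expressing hCAR with CYP2B6 luciferase reporter stimulated by CITCO; nearly all actives have a fitted effect of over 40% in size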; further: potency means the concentration at half of the fitted maximal effect
# Nuclear receptor subfamily 1 group I member 3 (Homo sapiens), sequence (Q14994 whole entry, looked up): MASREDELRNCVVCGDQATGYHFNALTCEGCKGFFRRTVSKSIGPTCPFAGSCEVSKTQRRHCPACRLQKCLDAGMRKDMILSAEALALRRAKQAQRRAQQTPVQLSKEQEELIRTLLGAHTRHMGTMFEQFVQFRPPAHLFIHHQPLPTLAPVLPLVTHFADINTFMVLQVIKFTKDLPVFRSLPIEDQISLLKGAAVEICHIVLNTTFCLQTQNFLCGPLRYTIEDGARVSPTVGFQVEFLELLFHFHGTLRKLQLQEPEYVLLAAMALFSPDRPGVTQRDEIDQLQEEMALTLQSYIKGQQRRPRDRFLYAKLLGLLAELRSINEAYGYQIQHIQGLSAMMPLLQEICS
# How it was run: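 Quantitative HTS in double-stable HepG2-CYP2B6-hCAR cells. After 4 h plating, cells get compound (15 concentrations) and CITCO at 50 nM final, incubate 24 h at 37 C, then ONE-Glo luminescence is read.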
# [3] = qHTS assay to identify small molecule agonists of the estrogen related receptor signaling pathway with the pleiotropic PPARgamma coactivator (PGC) from Tox21 10K library (AID 1224842); further: nearly all actives have a fitted effect of over 15% in size
# How it was run: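 PGC/ERR reporter cells (NTP line) were seeded 2,000 per well, rested 6 h at 37 C/5% CO2, then pin-dosed with compounds in DMSO for 18 h at 37 C; luciferase read by One-Glo luminescence after 30 min at room temperature.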
# [4] = A CellTox Green Cytotoxicity Assay to monitor cytotoxicity in HEK293 cells - 0 hour (AID 1224869); further: nearly all actives have a fitted effect of over 50% in size
# How it was run: (§1)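 Each value comes from one timepoint of a single continuous run in which HEK293 cells with CellTox Green were exposed to compound for up to 40 h at 37 C, dye fluorescence rising with cell death.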
# [5] = qHTS RealTime-Glo MT Cell Viability Assay in HepG2 cells - 40 hour (AID 1224870); further: nearly all actives have a fitted effect of over 50% in size; further: potency means the concentration at half of the fitted maximal effect
# How it was run: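 HepG2 cells mixed with RealTime-Glo MT reagents (NanoLuc plus cell-permeant prosubstrate) were seeded at 600 cells/well, incubated 5 h at 37 C/5% CO2, then pinned with compounds in DMSO; nonlytic luminescence tracked viability during 40 h treatment.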
# [6] = A CellTox Green Cytotoxicity Assay to monitor cytotoxicity in HEK293 cells - 40 hour (AID 1224871); further: potency means the concentration at half of the fitted maximal effect; nearly all actives have a fitted effect of over 45% in size
# How it was run: as §1
# [7] = A CellTox Green Cytotoxicity Assay to monitor cytotoxicity in HepG2 cells - 16 hour (AID 1224876); further: nearly all actives have a fitted effect of over 45% in size; further: potency means the concentration at half of the fitted maximal effect
# How it was run: (§2)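 Continuous culture of HepG2 cells with a membrane-impermeant DNA dye; rising fluorescence marks dead cells. Compound exposure lasted up to 40 h at 37 C, with reads every 8 h from 0 h.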
# [8] = qHTS RealTime-Glo MT Cell Viability Assay in HepG2 cells - 32 hour (AID 1224877); further: nearly all actives have a fitted effect of over 55% in size; further: potency means the concentration at half of the fitted maximal effect
# How it was run: (§3)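 qHTS, HepG2, 600 cells/well, RealTime-Glo (NanoLuc + prosubstrate) added with cells; 5 h preincubation; DMSO compound addition; 37 C; luminescence at 0/8/16/24/32/40 h.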
# [9] = qHTS RealTime-Glo MT Cell Viability Assay in HEK293 cells - 0 hour (AID 1224880); further: top concentration of the series differs between compounds; nearly all actives have a fitted effect of over 45% in size
# How it was run: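 qHTS format; HEK293 cells with NanoLuc/prosubstrate reagent, 37 C/5% CO2 for 5 h pre-dosing; compounds 23 nL in DMSO; luminescence at each time point reflects viable cells.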
# [10] = A CellTox Green Cytotoxicity Assay to monitor cytotoxicity in HEK293 cells - 16 hour (AID 1224888); further: nearly all actives have a fitted effect of over 35% in size; further: potency means the concentration at half of the fitted maximal effect
# How it was run: as §1
# [11] = qHTS RealTime-Glo MT Cell Viability Assay in HepG2 cells - 0 hour (AID 1224889); further: nearly all actives have a fitted effect of over 50% in size
# How it was run: as §3
# [12] = A CellTox Green Cytotoxicity Assay to monitor cytotoxicity in HepG2 cells - 8 hour (AID 1224890); further: nearly all actives have a fitted effect of over 45% in size; further: potency means the concentration at half of the fitted maximal effect
# How it was run: as §2
# [13] = qHTS assay to identify small molecule antagonists of the estrogen receptor alpha (ER-alpha) signaling pathway using the BG1 cell line in the presence of 0.1 nM 17-beta-estradiol - cell viability counter screen (AID 1259241); further: nearly all actives have a fitted effect of over 40% in size; further: potency means the concentration at half of the fitted maximal effect
# How it was run: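 Estradiol-stimulated (0.1 nM) VM7Luc4E2 cells exposed to compounds 22 hr; viability measured by fluorescence of cleaved CellTiter-Fluor substrate after 30 min.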
# [14] = qHTS assay to identify small molecule HDAC inhibitors - cell viability counter screen (AID 1259365); further: series mostly up to about 92 µM; nearly all actives have a fitted effect of over 50% in size
# How it was run: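 After overnight seeding at 1,500 cells per well, wild-type HCT-116 cultures took up compounds in DMSO for 2hr at 37 C. Viable cell content came from luminescence with CellTiter-Glo.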
# [15] = qHTS assay to identify small molecule antagonists of the sonic hedgehog signaling (Shh) pathway (AID 1259369; calls by dose curve; further: nearly all actives have a fitted effect of over 45% in size; further: potency means the concentration at half of the fitted maximal effect)
# How it was run: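 Screening used 3T3Gli1-Luc cells at 2,000 per well, compounds delivered in DMSO, and conditioned medium as agonist stimulus; plates incubated 24hr at 37 C and 5% CO2 before a 30min luciferase step.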
# [16] = qHTS assay to identify small molecule agonists or antagonists of the thyroid stimulating hormone receptor (TSHR) signaling pathway - wild type cell line counter screen (AID 1259384; calls by dose curve)
# How it was run: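 Wild-type HEK293 cells were plated 18 h at 37 C/5% CO2, pin-dosed with compound plus Ro20-1724 medium, held 30 min at room temperature, then given cAMP-d2 and anti-cAMP-cryptate; fluorescence was read after 1 h. Fifteen concentrations, triplicate.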
# [17] = qHTS assay to identify small molecule agonists of the TGF-beta/Smad signaling pathway (AID 1346859; active means well fitted activation curve with a large enough effect in the signal ratio in the repeat runs, not every such curve was filed as active; the % refers to the signal ratio; further: series mostly up to about 77 µM)
# How it was run: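 Each well held 4,000 SBE-bla HEK 293T cells incubated overnight before compound addition; 5 hr later the cleavable FRET substrate went on for 2 hr at room temperature, and fluorescence was read at two emissions.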
# [18] = target: Cytochrome P450 1A2 (Homo sapiens) (UniProt P05177); test: Cytochrome P450 Family 1 Subfamily A Member 2 (CYP1A2) small molecule antagonists: luciferase reporter qHTS assay (AID 1671199); further: nearly all actives have a fitted effect of over 50% in size; further: potency means the concentration at half of the fitted maximal effect
# Cytochrome P450 1A2 (Homo sapiens), sequence (P05177 whole entry, looked up): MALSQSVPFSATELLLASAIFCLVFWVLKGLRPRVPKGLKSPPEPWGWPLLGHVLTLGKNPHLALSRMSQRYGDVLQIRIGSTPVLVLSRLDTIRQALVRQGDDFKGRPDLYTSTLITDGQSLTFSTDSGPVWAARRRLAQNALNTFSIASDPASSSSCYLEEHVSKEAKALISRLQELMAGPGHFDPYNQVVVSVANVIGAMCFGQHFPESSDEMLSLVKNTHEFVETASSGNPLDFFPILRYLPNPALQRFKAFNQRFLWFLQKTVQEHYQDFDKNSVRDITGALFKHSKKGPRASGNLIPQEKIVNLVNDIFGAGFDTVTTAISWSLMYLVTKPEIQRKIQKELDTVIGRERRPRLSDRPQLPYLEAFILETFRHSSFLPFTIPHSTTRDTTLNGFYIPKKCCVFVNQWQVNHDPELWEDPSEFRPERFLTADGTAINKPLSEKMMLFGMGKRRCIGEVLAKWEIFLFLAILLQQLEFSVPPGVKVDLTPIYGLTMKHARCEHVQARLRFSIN
# How it was run: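 Signal from luciferin formed by CYP1A2 from a proluciferin substrate is read as luminescence, expressed in relative luminescence units. Compounds sit with enzyme 10 min, NADPH-driven reaction runs 1 h, all at room temperature.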
# [19] = target: Voltage-gated inwardly rectifying potassium channel KCNH2 (Homo sapiens) (UniProt Q12809); test: Human Ether-a-go-go-Related Gene (hERG) channel small molecule antagonists: fluorescence cell-based qHTS assay (AID 1671200); further: nearly all actives have a fitted effect of over 50% in size; further: potency means the concentration at half of the fitted maximal effect
# Voltage-gated inwardly rectifying potassium channel KCNH2 (Homo sapiens), sequence (Q12809 whole entry, looked up): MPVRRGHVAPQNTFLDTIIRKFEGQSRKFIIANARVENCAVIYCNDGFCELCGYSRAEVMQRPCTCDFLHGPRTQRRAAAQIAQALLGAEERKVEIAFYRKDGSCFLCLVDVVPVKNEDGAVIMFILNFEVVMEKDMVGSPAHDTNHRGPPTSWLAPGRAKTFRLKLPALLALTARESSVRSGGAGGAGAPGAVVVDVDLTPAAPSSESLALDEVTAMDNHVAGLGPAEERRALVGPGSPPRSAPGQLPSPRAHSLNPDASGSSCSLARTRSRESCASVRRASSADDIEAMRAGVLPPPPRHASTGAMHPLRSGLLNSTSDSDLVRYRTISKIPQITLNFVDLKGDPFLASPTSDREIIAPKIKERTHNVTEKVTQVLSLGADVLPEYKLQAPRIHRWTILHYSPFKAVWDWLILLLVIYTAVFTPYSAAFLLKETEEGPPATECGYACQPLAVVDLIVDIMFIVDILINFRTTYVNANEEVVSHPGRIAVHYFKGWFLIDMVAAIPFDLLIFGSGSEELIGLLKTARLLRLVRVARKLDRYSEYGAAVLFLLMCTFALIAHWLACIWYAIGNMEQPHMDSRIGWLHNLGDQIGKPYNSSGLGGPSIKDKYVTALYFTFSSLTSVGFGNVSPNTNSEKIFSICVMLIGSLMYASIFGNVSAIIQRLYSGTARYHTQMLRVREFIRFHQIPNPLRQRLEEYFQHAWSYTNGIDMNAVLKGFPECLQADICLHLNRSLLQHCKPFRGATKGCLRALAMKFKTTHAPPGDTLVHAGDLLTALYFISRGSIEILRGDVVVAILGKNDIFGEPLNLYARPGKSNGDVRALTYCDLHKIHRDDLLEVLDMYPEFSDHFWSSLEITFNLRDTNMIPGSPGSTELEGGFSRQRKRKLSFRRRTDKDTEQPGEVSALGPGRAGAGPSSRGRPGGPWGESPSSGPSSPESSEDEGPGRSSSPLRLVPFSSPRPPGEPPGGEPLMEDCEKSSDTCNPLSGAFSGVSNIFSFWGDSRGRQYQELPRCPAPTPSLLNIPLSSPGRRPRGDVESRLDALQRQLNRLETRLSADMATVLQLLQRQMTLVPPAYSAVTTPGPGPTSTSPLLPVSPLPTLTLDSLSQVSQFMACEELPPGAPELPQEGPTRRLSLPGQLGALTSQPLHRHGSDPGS
# How it was run: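 Kinetic two-minute fluorescence traces, sampled at 1 s, were collected following thallium stimulus of U2OS cells (1000 per well) that had been cultured overnight at 37 C and loaded with FluxOR II.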
# [20] = qHTS assay to identify small molecule antagonists of the androgen receptor (AR) signaling pathway using the MDA cell line in the presence of 0.5 nM R1881 - cell viability counter screen (AID 1259242); further: nearly all actives have a fitted effect of over 45% in size; further: potency means the concentration at half of the fitted maximal effect
# How it was run: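 Fluorescence from CellTiter-Fluor, which reports protease activity of live cells, was read 30 min after reagent addition to MDA-kb2 cells that had been incubated 16 hr with compound and 0.5 nM R1881.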
compound,measurement,setting,value
CN1CSC(=S)N(C)C1,Potency,[1],inactive
same,Potency,[2],3.84 µM (active) and 7.67 µM (active)
same,Potency,[3],inactive
same,Potency,[4],inactive
same,Potency,[5],12.3 µM (active)
same,Potency,[6],6.88 µM (active) and 12.3 µM (active)
same,Potency,[7],inactive
same,Potency,[8],15.4 µM (active)
same,outcome,[9],inactive
same,Potency,[10],inactive
same,Potency,[11],inactive
same,Potency,[12],inactive
same,Potency,[13],17.1 µM (active)
same,outcome,[14],inactive
same,Potency,[15],342 nM (active) and 1.08 µM (active)
same,outcome,[16],inactive
same,outcome,[17],inactive
same,Potency,[18],inactive and 39.8 µM (active)
same,Potency,[19],inactive
O=S(=O)(C(Cl)(Cl)Cl)C(Cl)(Cl)Cl,Potency,[2],24.3 µM (active)
same,Potency,[3],inactive
same,Potency,[4],inactive
same,Potency,[5],34.7 µM (active)
same,Potency,[6],17.4 µM (active)
same,Potency,[7],38.9 µM (active)
same,Potency,[8],34.7 µM (active)
same,outcome,[9],inactive
same,Potency,[10],24.5 µM (active)
same,Potency,[12],34.7 µM (active)
same,Potency,[13],inactive
same,Potency,[20],54.5 µM (active)
same,Potency,[15],2.17 µM (active)
same,outcome,[16],inactive
same,outcome,[17],inactive
same,Potency,[18],22.4 µM (active)
same,Potency,[19],24.5 µM (active)
COCCOC(=O)c1ccccc1C(=O)OCCOC,Potency,[1],inactive
O=C1OC(=O)c2c(Cl)c(Cl)c(Cl)c(Cl)c21,Potency,[1],inactive
same,Potency,[2],inactive
CCCCC(CC)COC(=O)c1ccc(C(=O)OCC(CC)CCCC)cc1 (stereo unspecified),Potency,[1],inactive
same,Potency,[3],inactive
Cc1cc(C)c(C(=O)P(=O)(c2ccccc2)c2ccccc2)c(C)c1,Potency,[2],inactive
same,Potency,[3],inactive
same,Potency,[4],inactive
same,Potency,[5],inactive
same,Potency,[8],inactive
same,Potency,[10],inactive
same,Potency,[12],inactive
same,Potency,[13],inactive
same,Potency,[20],inactive
same,outcome,[14],inactive
same,Potency,[15],4.33 µM (active)
same,outcome,[16],inactive
same,outcome,[17],inactive
same,Potency,[18],inactive
same,Potency,[19],19.5 µM (active)
OCC(c1ccc(Cl)cc1)c1ccc(Cl)cc1,Potency,[4],inactive
same,Potency,[6],43.6 µM (active)
same,Potency,[7],43.6 µM (active)
same,outcome,[9],inactive
same,Potency,[10],24.5 µM (active)
same,Potency,[11],inactive
same,Potency,[12],49 µM (active)
same,Potency,[13],inactive
same,Potency,[20],inactive
same,outcome,[14],inactive
same,Potency,[15],24.3 µM (active)
same,outcome,[16],inactive
same,outcome,[17],inactive
same,Potency,[18],35.6 µM (active)
same,Potency,[19],43.6 µM (active)
Nc1ccc(Cl)cc1[N+](=O)[O-],Potency,[1],inactive
same,Potency,[2],inactive
same,Potency,[3],inactive
c1ccc2c(c1)Sc1ccccc1N2CC1CN2CCC1CC2 (stereo unspecified),Potency,[3],inactive
same,Potency,[4],inactive
same,Potency,[5],21.3 µM (active)
same,Potency,[6],26.8 µM (active)
same,Potency,[7],23.9 µM (active)
same,Potency,[8],23.9 µM (active)
same,Potency,[13],inactive
same,Potency,[20],29.8 µM (active)
same,outcome,[14],inactive
same,Potency,[15],9.44 µM (active)
same,outcome,[16],inactive
same,outcome,[17],inactive
same,Potency,[18],inactive
same,Potency,[19],5.35 µM (active)
Clc1ccccc1-c1ccccc1Cl,Potency,[4],inactive
same,Potency,[5],inactive
same,Potency,[6],31.4 µM (active)
same,Potency,[7],inactive
same,Potency,[8],inactive
same,outcome,[9],inactive
same,Potency,[10],35.2 µM (active)
same,Potency,[11],inactive
same,Potency,[12],inactive
same,Potency,[13],inactive
same,Potency,[20],inactive
same,outcome,[14],inactive
same,Potency,[15],inactive
same,outcome,[17],inactive
same,Potency,[18],inactive
same,Potency,[19],27.9 µM (active)
c1ccncc1,Potency,[1],inactive
Cc1cccc([N+](=O)[O-])c1C,Potency,[1],inactive
Nc1cccc(C(F)(F)F)c1,Potency,[1],inactive
CC(CCl)OP(=O)(OC(C)CCl)OC(C)CCl (stereo unspecified),Potency,[1],inactive
Oc1c(Cl)ccc(Cl)c1Cl,Potency,[2],inactive
same,Potency,[3],inactive
CCc1cccc(CC)c1N,Potency,[1],inactive
Nc1ccc(Cl)cc1Cl,Potency,[1],inactive
same,Potency,[3],inactive
CCc1cccc(C)c1N,Potency,[1],inactive
same,Potency,[3],inactive
C=CC(=O)OCCCCCCCC(C)C,Potency,[1],inactive
C=CC(=O)OCCCC,Potency,[1],inactive
O=[N+]([O-])c1cc(C(F)(F)F)ccc1Cl,Potency,[3],inactive
Brc1c2ccccc2cc2ccccc12,Potency,[1],61.8 µM (active)
C[C@@]12C(=O)OC(=O)[C@]1(C)C1CCC2O1,Potency,[1],1.6 µM (active)
C=CCOC(=O)c1ccccc1C(=O)OCC=C,Potency,[1],inactive
O=[N+]([O-])c1cccc(Cl)c1Cl,Potency,[3],inactive
CC(C)(C)OCC1CO1 (stereo unspecified),Potency,[1],inactive
c1cc(OCC2CO2)cc(OCC2CO2)c1 (stereo unspecified),Potency,[1],21.5 µM (active)
COc1ccccc1[N+](=O)[O-],Potency,[1],inactive
same,Potency,[3],inactive

# Source: PubChem BioAssay (Tox21)
